In all, about 33,000 sequences were measured (“E-score (-0.5 to 0.5)”: median about -0.015, highest 2% from about 0.3 on). The list comes from a sample in which the highest values are over-represented; it also holds similar and randomly drawn sequences.
molecular target: T1, Abf1 (UniProt P14164); test: PBM E-score (8-mer binding enrichment) (E-score (-0.5 to 0.5)); higher = stronger / more preferred TF binding; settings: protein concentration: 200 nM; construct: GST-full length
T1 sequence: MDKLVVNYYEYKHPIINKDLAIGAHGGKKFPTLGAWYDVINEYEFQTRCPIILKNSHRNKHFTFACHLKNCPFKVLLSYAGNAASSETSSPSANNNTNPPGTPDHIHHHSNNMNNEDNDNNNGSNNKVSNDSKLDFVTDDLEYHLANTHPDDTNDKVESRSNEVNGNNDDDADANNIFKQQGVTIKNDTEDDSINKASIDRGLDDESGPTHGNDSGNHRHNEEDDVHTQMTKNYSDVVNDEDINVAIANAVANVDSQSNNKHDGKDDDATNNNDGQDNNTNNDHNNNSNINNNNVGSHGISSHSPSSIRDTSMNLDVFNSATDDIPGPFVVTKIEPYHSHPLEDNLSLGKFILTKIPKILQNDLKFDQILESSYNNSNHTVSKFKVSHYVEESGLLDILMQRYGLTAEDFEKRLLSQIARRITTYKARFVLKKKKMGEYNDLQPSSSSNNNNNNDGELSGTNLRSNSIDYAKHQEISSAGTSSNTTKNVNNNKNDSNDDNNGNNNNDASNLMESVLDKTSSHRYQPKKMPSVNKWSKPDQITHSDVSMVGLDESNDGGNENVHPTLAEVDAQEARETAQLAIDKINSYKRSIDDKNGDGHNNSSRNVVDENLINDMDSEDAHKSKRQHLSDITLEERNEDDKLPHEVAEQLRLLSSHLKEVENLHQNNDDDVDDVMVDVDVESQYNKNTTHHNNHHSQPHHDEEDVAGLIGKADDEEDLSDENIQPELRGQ
Outline: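 Masliner-normalised scans of fluorescent anti-GST signal were the basis for scoring. That signal came from GST-tagged yeast transcription factors applied at about 100-200 nM to double-stranded universal all-10-mer Agilent arrays on fresh or once-stripped slides. Each ungapped eight-base word, pooled with its reverse complement, received an E-score from the Universal PBM Analysis Suite.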

| Sequence | PBM E-score |
| --- | --- |
| GTACGTAA | 0.343 |
| GGGTGACC | 0.188 |
| ACAGTGTC | -0.155 |
| AGTTATAT | 0.16 |
| CATGACAG | 0.0583 |
| CTATGGGA | -0.0561 |
| ACGAACGG | 0.312 |
| AAGAATCT | -0.115 |
| CGATGGCG | -0.0766 |
| GATTGTCA | 0.268 |
| GGAATACA | -0.0854 |
| ACTGCACG | -0.0217 |
| CCCACGAC | 0.0916 |
| GCTGATCA | 0.139 |
| GCGTATAA | 0.154 |
| AAGTGATA | 0.39 |
| GAGACGAA | 0.0822 |
| AGGACAAA | 0.121 |
| CTATATCA | 0.267 |
| GAAACGAC | 0.153 |
| CTGATATA | 0.107 |
| GTTAGCAA | 0.104 |

| Sequence | PBM E-score |
| --- | --- |
| AACGTCAT | 0.217 |
| ACATGATA | 0.315 |
| CGATTCAC | 0.192 |
| ATCATGAA | 0.121 |
| ATCATTAA | 0.307 |
| AATAGTGA | 0.358 |
| CGTATAAC | 0.366 |
| CGTCGTTA | 0.257 |
| CTCGTACC | 0.184 |
| ACAGGTAC | -0.146 |
| GAAGGGTC | -0.227 |
| ACCCGTAC | 0.299 |
| ATCACCGG | 0.101 |
| CGCACGAA | 0.321 |
| CATTAGTC | -0.14 |
| ATCTACGG | 0.344 |
| AGGATATC | 0.24 |
| GAATATCC | 0.0475 |
| TACAGCTA | -0.41 |
| AACGATAA | 0.294 |
| CGCCAGAA | -0.0306 |
| CATCGTAC | 0.382 |

| Sequence | PBM E-score |
| --- | --- |
| GTTAACGA | 0.252 |
| CAAATCAC | 0.19 |
| ATCGTATG | 0.302 |
| GGACGTAC | -0.0265 |
| CGAATACG | 0.189 |
| GCGTGACC | 0.108 |
| ATTCGTGA | 0.15 |
| CCGGAAGA | 0.0618 |
| AAGGCTCG | -0.0968 |
| ATCGTACC | 0.0609 |
| CAGTGATG | 0.255 |
| ACCGTGCA | 0.315 |
| CCACCAGC | 0.0706 |
| GCAATTCA | -0.0514 |
| GGCTGCGA | -0.0617 |
| AAATGACG | 0.187 |
| GAGTGATC | 0.327 |
| TCGTATAA | 0.4 |
| TGTACCAA | 0.0776 |
| CTGGCACA | 0.00341 |
| GTCCTCAC | 0.0512 |
| TAATATGA | 0.261 |

| Sequence | PBM E-score |
| --- | --- |
| AGTCGTAC | 0.169 |
| CGGTACAA | 0.211 |
| GACGATTA | 0.31 |
| CTATAATA | -0.0104 |
| AGACGTTG | 0.109 |
| AGTAGAGC | -0.168 |
| AGGTCACT | 0.304 |
| ATTGCGTG | -0.126 |
| AAACGAAA | 0.159 |
| ACACCCGT | -0.04 |
| CTATCATC | 0.151 |
| GACGCCGA | 0.0176 |
| GTTTATCA | 0.304 |
| ATATATCA | 0.311 |
| AAGGGACC | 0.0128 |
| ACGTATAA | 0.304 |
| ACTAAGTG | 0.108 |
| CATCCTTC | 0.0215 |
| CGTATAAA | 0.417 |
| GGTCGTAA | 0.104 |
| GAGCCCCC | -0.283 |
| AAATCTAG | 0.045 |

| Sequence | PBM E-score |
| --- | --- |
| AACCAGCC | -0.0913 |
| ATGTCATA | 0.176 |
| AATCACTC | 0.224 |
| CCCCAACG | -0.0545 |
| AAGAACAT | 0.157 |
| CTGTACAA | 0.109 |
| AGTATCAT | 0.286 |
| CGTACTAC | 0.274 |
| ACGCACGC | -0.0387 |
| AAGATAAC | 0.171 |
| ACCGTTTC | 0.0554 |
| CACGAGAG | 0.0678 |
| ATGAGTCA | 0.0874 |
| CACGAACG | 0.372 |
| TTATTAAA | 0.116 |
| CCTGTGTC | -0.275 |
| TCGTACCA | 0.322 |
| ACTGATGA | 0.19 |
| AGCAGGTG | -0.0258 |
| TAAGTCTA | -0.136 |
| ACCACACA | -0.0452 |
| CGATGACC | 0.206 |

Reference: the supplement of paper PMC3334620
